Results from PubChem BioAssay AID1117308 (National Center for Advancing Translational Sciences (NCATS), 2015).
This is one part of the list. Activity calls are given as the source filed them. Calls come from the whole dose curve.

settings: Ebola pseudovirus entry assay, ratio channel

Structure (SMILES) | outcome | AC50
CO[C@H]1C[C@@H]2CC[C@@H](C)[C@@](O)(O2)C(=O)C(=O)N2CCCC[C@@H]2C(=O)O[C@H]([C@@H](C)C[C@@H]2CC[C@H](O)[C@H](OC)C2)CC(=O)[C@H](C)C=C(C)[C@@H](O)[C@@H](OC)C(=O)[C@H](C)C[C@H](C)C=CC=CC=C1C | inactive | 
CN(C(=O)CN(CCO)CC(=O)N(C)C(C)(C)Cc1ccccc1)C(C)(C)Cc1ccccc1 |  | 6.11 µM (active)
COc1ccccc1OCCNCC(O)COc1cccc2[nH]c3ccccc3c12 (centres undefined) |  | 17.2 µM (active)
Clc1ccc(C(Cn2ccnc2)OCc2ccsc2Cl)c(Cl)c1 (centres undefined) |  | 13.7 µM (active)
CCCCN(CCCC)CCC(O)c1cc2c(Cl)cc(Cl)cc2c2cc(C(F)(F)F)ccc12 (centres undefined) |  | 13.7 µM (active)
CO[C@]12CC[C@@]3(C[C@@H]1[C@](C)(O)C(C)(C)C)[C@@H]1Cc4ccc(O)c5c4[C@@]3(CCN1CC1CC1)[C@H]2O5 |  | 9.87 µM (active)
CC[C@]1(O)C[C@@H]2CN(CCc3c([nH]c4ccccc34)[C@@](C(=O)OC)(c3cc4c(cc3OC)N(C)[C@H]3[C@@](O)(C(=O)OC)[C@H](OC(C)=O)[C@]5(CC)C=CCN6CC[C@]43[C@@H]65)C2)C1 |  | 0.137 µM (active)
CCN(CC)CCCC(C)Nc1ccnc2cc(Cl)ccc12 (centres undefined) |  | 15.3 µM (active)
CCCC(C(=O)OCCN(CC)CC)(c1ccccc1)c1ccccc1 |  | 4.85 µM (active)
